High-throughput results (PubChem BioAssay)
Luciferase inh = Firefly luciferase inhibition profiling of diverse chemical library using quantitative high-throughput screening; Luciferin 4-monooxygenase (Photinus pyralis), P08659; purified P. pyralis luciferase, luminescence, biochemical; Potency, µM (highest dose often 115 µM), usual class: inhibitors; 2.5% of 76,000 active; AID 1347043, 2019; further: nearly all actives have a fitted effect of over 65% in size
Target sequence (P08659 whole entry, looked up): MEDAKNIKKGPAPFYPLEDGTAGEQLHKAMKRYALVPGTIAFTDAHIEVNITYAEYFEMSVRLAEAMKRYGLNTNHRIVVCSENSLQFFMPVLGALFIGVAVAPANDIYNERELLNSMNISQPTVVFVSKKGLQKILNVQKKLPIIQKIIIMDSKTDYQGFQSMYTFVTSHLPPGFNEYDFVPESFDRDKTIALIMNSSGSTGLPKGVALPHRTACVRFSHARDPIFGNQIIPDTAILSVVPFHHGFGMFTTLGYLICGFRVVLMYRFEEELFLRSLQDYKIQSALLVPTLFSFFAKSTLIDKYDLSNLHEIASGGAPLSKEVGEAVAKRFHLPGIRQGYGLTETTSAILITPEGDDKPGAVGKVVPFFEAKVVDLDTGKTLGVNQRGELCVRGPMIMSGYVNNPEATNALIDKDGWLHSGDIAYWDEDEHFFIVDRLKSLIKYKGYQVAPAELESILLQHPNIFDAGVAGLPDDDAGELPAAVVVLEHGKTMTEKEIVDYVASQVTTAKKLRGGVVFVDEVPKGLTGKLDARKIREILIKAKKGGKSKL
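Purified P. pyralis luciferase (10nM final) in 50mM Tris acetate pH 7.5, 10mM Mg acetate, 0.01% Tween-20, 0.05% BSA with 10uM D-luciferin and 10uM ATP. Compounds titrated qHTS. Luminescence imaged on CCD.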
hNpr1 antagonist = Natriuretic polypeptide receptor (hNpr1) antagonism - Primary qHTS | Atrial natriuretic peptide receptor 1 (Homo sapiens), P16066 | HEK293 hNpr1 GloSensor cGMP, ANP-stimulated luminescence | Potency, µM (top dose mostly 46.3 µM), most hits filed as inhibitors | 1.6% of 76,000 active | AID 1347048, 2019; calls by dose curve; further: nearly all actives have a fitted effect of over 60% in size
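HEK293 cells stably expressing human Npr1 and cGMP GloSensor pGS-40F, loaded 2 h with 2% GloSensor reagent, given compound 30 min at room temperature. Luminescence read before and 20 min after 0.1 nM hNppA.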
NIH3T3 tox = Cytotoxic Profiling in NIH 3T3 Cell Line of Diverse Libraries Using Quantitative High-Throughput Screening; Potency, µM (series often up to 96.7 µM), hits mostly inhibitors; 4.3% of 94,000 active; NIH 3T3 viability, CellTiter-Glo ATP luminescence, 48-72 h; AID 1345082, 2018; further: nearly all actives have a fitted effect of over 55% in size
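Cytotoxicity was measured by CellTiter-Glo ATP luminescence after 48 or 72 h compound exposure at 37 °C. Mouse NIH 3T3 fibroblasts were seeded at 400 cells/well and dosed by 23 nL pin transfer.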
HEK293 tox = Cytotoxic Profiling in HEK 293 Cell Line of Diverse Libraries Using Quantitative High-Throughput Screening; Potency, µM (top dose mostly 115 µM), most hits filed as inhibitors; AID 1345083, 2018; HEK 293 viability, ATP luminescence (CellTiter-Glo), 48-72 h; 6.6% of 94,000 active; further: nearly all actives have a fitted effect of over 60% in size
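Luminescence from cellular ATP, measured with CellTiter-Glo, indicates HEK 293 viability. Cells plated at 250 cells/well are treated with compound for 48 or 72 hr at 37 degree Celsius before reagent addition.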
Npr1 antag conf = Natriuretic polypeptide receptor (hNpr1) antagonism - Confirmation | shares compounds with hNpr1 antagonist | HEK293 hNpr1 cGMP GloSensor luminescence, ANP-stimulated | Potency, µM (series often up to 57.6 µM), most hits filed as inhibitors | 76% of 1,400 active | AID 1347044, 2019; calls by dose curve; further: nearly all actives have a fitted effect of over 70% in size
NPR2 antag = Natriuretic polypeptide receptor (hNpr2) antagonism - Subtype selectivity assay; shares compounds with hNpr1 antagonist; HEK293 hNpr2 GloSensor cGMP luminescence, CNP-stimulated; Potency, µM (top dose mostly 57.6 µM), usual class: inhibitors; 67% of 1,400 active; AID 1347046, 2019; calls by dose curve; further: nearly all actives have a fitted effect of over 70% in size
FLuc inh counter = Natriuretic polypeptide receptor (hNpr1) antagonism - Confirmation firefly luciferase (FLuc) inhibition counterscreen. purified FLuc enzyme, luminescence, Km substrate. 0.7% of 1,400 active. Potency, µM (series often up to 57.6 µM), actives largely listed as inhibitors. shares compounds with hNpr1 antagonist
GloSensor ctrl = Natriuretic polypeptide receptor (hNpr1) antagonism - Counterscreen GloSensor control cell line. shares compounds with hNpr1 antagonist. HEK293 GloSensor cGMP, SNP-stimulated, luminescence. Potency, µM (top dose mostly 57.6 µM), actives largely listed as inhibitors. 69% of 1,400 active. AID 1347051, 2019; calls by dose curve; further: nearly all actives have a fitted effect of over 70% in size
Each line names hits and unclear results; the compound was inactive in the other large screens (follow-up assays come after a bar, where shown). Sampled rows, rich in hits. Any-hit rate of the full collection: about 11%. Unless noted, the call rests on the fitted dose curve; in most records, active means well fitted curve in the direction sought with a large enough effect; inconclusive means small, poorly fitted or top-dose-only effect, or another doubt; inactive means no such curve, though single readings can be large; an effect the other way counts as inactive or inconclusive.

COc1ccccc1Nc1ccnc(N2CCC[C@H]2C(=O)NCc2cccs2)n1	HEK293 tox inconclusive (no result: Luciferase inh, hNpr1 antagonist)
Cc1cnc(C2CC2)n1C1CCCN(C(=O)c2ccco2)C1 (centres undefined)	none
O=C1N(Cc2ccc(F)cc2)C[C@H]2CN(Cc3ccc(C(F)(F)F)cc3)CCN12	hNpr1 antagonist 10µM, NIH3T3 tox inconclusive, HEK293 tox inconclusive | Npr1 antag conf 11.1µM | NPR2 antag 15.7µM | FLuc inh counter inactive | GloSensor ctrl 8.86µM
O=C(c1cc(CN2CCOCC2)on1)N1CCC(c2nc(C3CCOCC3)no2)C1 (centres undefined)	none | Npr1 antag conf inactive | NPR2 antag inactive | FLuc inh counter inactive | GloSensor ctrl inactive
COc1cccc(CCC(=O)N2CCC(n3cc(-c4nc(-c5ccccc5)no4)nn3)C2)c1 (centres undefined)	Luciferase inh inconclusive, hNpr1 antagonist 14µM, NIH3T3 tox inconclusive, HEK293 tox inconclusive | Npr1 antag conf 22µM | NPR2 antag 24µM | FLuc inh counter inactive | GloSensor ctrl 22µM
O=C(NCc1nnc2cc(-c3nc(C4CC4)no3)ccn12)c1ccccc1	HEK293 tox inconclusive
CC(=O)Nc1cccc(C(=O)NC2CCCN(c3cc(-c4ccc(F)cc4)[nH]n3)C2)c1 (centres undefined)	Luciferase inh inconclusive, HEK293 tox inconclusive
CN(C)c1cccc(C(=O)N2CCn3nc(Cc4ccccc4)cc3C2)c1	NIH3T3 tox inconclusive, HEK293 tox inconclusive
CN1c2cc(C(=O)Nc3cccc(C#N)c3)ccc2C(=O)N2CCCCC21 (centres undefined)	Luciferase inh inconclusive, NIH3T3 tox inconclusive, HEK293 tox inconclusive
O=C(c1ccc(F)cc1Cl)N1CCC(n2cc(-c3nc(C4CC4)no3)nn2)C1 (centres undefined)	hNpr1 antagonist 15.8µM, NIH3T3 tox inconclusive, HEK293 tox inconclusive | Npr1 antag conf 27.3µM | NPR2 antag inconclusive | FLuc inh counter inactive | GloSensor ctrl inconclusive
COc1ccc(C2(C(=O)NCCc3ncc(C)n3C3CC3)CC2)cc1	HEK293 tox inconclusive
CC(C)C(=O)N1CCC2(CC1)CC(N(Cc1ccc(F)cc1)C1CC1)CCO2 (centres undefined)	HEK293 tox inconclusive | Npr1 antag conf inactive | NPR2 antag inactive | FLuc inh counter inactive | GloSensor ctrl inactive
Cc1cccc([C@H]2C[C@@H](O)[C@@H](O)[C@@H]2NS(=O)(=O)c2ccccc2)c1	none
COCCNC(=O)c1ccc2nnc(-c3ccoc3)n2c1	none (no result: Luciferase inh, hNpr1 antagonist)
CNC(=O)CN1CCCC(N2CCN(c3cccc(C(F)(F)F)c3)CC2)C1 (centres undefined)	none
